# Results: the supplement of paper PMC10849652
# Targets with a hit are over-represented here; the source holds about 7,900 in all. About 0.6% of all pairs of compound and target were hits. A number with no mark means an inactive call.
# Tests used:
# Assay in all cases: log2 fold change, soluble protein after heating vs DMSO (PISA); higher = thermal stabilisation; K562 cells, 10 uM, 30 min; active = over 0.2 and 3.5 SD of the protein, either way, in both replicates (recomputed)
# saracatinib = compound: CN1CCN(CCOc2cc(OC3CCOCC3)c3c(Nc4c(Cl)ccc5c4OCO5)ncnc3c2)CC1 [saracatinib]
# Outline: (§1)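 Soluble protein was defined as the supernatant after 21,000xg for 90 min. It came from K562 cells at 2×10^6 cells/mL given 10 μM compound for 30 min, heated in aliquots for 3 min across 48°C-58°C, pooled, and extracted in PBS with 0.5% NP-40 at 4°C, and was quantified by TMTpro 16plex LC-MS/MS with equalised channel sums. Thermal stability against control samples, from duplicates, is reported as log2 fold change.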
# sotrastaurin = compound: CN1CCN(c2nc(C3=C(c4c[nH]c5ccccc45)C(=O)NC3=O)c3ccccc3n2)CC1 [sotrastaurin]
# Outline: as §1
# alvocidib = compound: CN1CC[C@H](c2c(O)cc(O)c3c(=O)cc(-c4ccccc4Cl)oc23)[C@H](O)C1 [alvocidib]
# Outline: as §1
# Tubastatin A = compound: CN1CCc2c(c3ccccc3n2Cc2ccc(C(=O)NO)cc2)C1 [Tubastatin A]
# Outline: as §1
# [1] = compound: CNC(=O)C1=CC=CC=C1NC2=NC(=NC=C2Cl)NC3=C(C=C(C=C3)N4CCOCC4)OC
# Outline: as §1
# defactinib = compound: CNC(=O)c1ccc(Nc2ncc(C(F)(F)F)c(NCc3nccnc3N(C)S(C)(=O)=O)n2)cc1 [defactinib]
# Outline: as §1
# rucaparib = compound: CNCc1ccc(-c2[nH]c3cc(F)cc4c3c2CCNC4=O)cc1 [rucaparib]
# Outline: as §1
# [2] = compound: CNc1nc(-c2ccc3c(N)n[nH]c3c2)cc(N2C[C@@H](C(=O)NC3CCCCC3)CC[C@H]2C)n1
# Outline: as §1
# encorafenib = compound: COC(=O)N[C@@H](C)CNc1nccc(-c2cn(C(C)C)nc2-c2cc(Cl)cc(NS(C)(=O)=O)c2F)n1 [encorafenib]
# Outline: as §1
# [3] = compound: COC(=O)[C@H](CCSC)NC(=O)C1=C(C=C(C=C1)NC[C@H](CS)N)C2=CC=CC=C2
# Outline: as §1
# [4] = compound: COC1=CC=C(C=C1)CN2C=CC3=C2C=C(C=C3)C(=O)NO
# Outline: as §1
# filanesib = compound: CON(C)C(=O)N1N=C(c2cc(F)ccc2F)S[C@@]1(CCCN)c1ccccc1 [filanesib]
# Outline: as §1
# zotarolimus = compound: CO[C@H]1C[C@@H]2CC[C@@H](C)[C@@](O)(O2)C(=O)C(=O)N2CCCC[C@H]2C(=O)O[C@H]([C@H](C)C[C@@H]2CC[C@H](n3cnnn3)[C@H](OC)C2)CC(=O)[C@H](C)/C=C(\C)[C@@H](O)[C@@H](OC)C(=O)[C@H](C)C[C@H](C)/C=C/C=C/C=C/1C [zotarolimus]
# Outline: as §1
# idasanutlin = compound: COc1cc(C(=O)O)ccc1NC(=O)[C@@H]1N[C@@H](CC(C)(C)C)[C@](C#N)(c2ccc(Cl)cc2F)[C@H]1c1cccc(Cl)c1F [idasanutlin]
# Outline: as §1
# alisertib = compound: COc1cc(Nc2ncc3c(n2)-c2ccc(Cl)cc2C(c2c(F)cccc2OC)=NC3)ccc1C(=O)O [alisertib]
# Outline: as §1
# [5] = compound: COc1cc2nc(-c3cc(F)ccc3O)nc(N[C@@H]3CNC[C@H]3C(C)(C)O)c2cc1OC
# Outline: as §1
# gefitinib = compound: COc1cc2ncnc(Nc3ccc(F)c(Cl)c3)c2cc1OCCCN1CCOCC1 [gefitinib]
# Outline: as §1
# [6] = compound: COc1cccc2cc(-c3nc([C@H]4CC[C@H](C(=O)O)CC4)n4ncnc(N)c34)[nH]c12
# Outline: as §1
# lapatinib = compound: CS(=O)(=O)CCNCc1ccc(-c2ccc3ncnc(Nc4ccc(OCc5cccc(F)c5)c(Cl)c4)c3c2)o1 [lapatinib]
# Outline: as §1
# pictilisib = compound: CS(=O)(=O)N1CCN(Cc2cc3nc(-c4cccc5[nH]ncc45)nc(N4CCOCC4)c3s2)CC1 [pictilisib]
# Outline: as §1
# Chain of UniProt P35670 (P35670 whole entry, looked up): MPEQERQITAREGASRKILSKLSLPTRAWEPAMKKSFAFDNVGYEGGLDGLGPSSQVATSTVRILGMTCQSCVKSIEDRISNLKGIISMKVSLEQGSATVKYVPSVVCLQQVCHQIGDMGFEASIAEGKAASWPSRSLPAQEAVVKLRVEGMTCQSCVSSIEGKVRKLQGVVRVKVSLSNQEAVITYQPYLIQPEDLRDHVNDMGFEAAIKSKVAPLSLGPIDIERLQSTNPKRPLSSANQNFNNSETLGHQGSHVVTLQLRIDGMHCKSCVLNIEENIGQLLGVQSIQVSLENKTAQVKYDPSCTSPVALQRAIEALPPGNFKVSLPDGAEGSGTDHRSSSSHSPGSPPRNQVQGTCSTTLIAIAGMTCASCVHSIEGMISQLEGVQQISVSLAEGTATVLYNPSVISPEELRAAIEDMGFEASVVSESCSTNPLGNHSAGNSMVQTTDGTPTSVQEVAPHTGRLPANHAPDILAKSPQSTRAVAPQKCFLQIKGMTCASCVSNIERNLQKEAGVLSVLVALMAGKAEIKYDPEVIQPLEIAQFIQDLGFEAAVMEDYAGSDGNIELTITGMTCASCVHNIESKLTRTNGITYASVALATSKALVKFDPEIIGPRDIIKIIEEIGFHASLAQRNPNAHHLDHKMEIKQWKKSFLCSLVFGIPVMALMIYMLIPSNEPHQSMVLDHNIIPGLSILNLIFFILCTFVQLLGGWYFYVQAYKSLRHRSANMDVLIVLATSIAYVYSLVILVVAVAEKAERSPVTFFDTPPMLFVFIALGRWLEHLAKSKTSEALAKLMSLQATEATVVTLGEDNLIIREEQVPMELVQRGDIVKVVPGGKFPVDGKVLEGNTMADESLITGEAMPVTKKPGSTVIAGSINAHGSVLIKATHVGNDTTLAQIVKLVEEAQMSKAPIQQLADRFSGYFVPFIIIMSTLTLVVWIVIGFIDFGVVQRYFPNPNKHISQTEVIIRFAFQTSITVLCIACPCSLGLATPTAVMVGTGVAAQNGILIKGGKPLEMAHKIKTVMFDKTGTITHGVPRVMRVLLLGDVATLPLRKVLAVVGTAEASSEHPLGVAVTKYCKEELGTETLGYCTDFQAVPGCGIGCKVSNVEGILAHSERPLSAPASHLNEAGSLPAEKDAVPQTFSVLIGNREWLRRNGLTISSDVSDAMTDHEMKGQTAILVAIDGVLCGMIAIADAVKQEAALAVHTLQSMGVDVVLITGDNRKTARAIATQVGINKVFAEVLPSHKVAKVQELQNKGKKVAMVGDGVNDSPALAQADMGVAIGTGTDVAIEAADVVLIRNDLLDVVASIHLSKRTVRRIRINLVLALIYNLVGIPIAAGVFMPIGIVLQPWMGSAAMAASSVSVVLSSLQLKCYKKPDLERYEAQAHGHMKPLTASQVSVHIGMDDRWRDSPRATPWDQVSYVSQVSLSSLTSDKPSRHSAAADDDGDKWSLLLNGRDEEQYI
# Chain of UniProt Q9UEY8 (Q9UEY8 whole entry, looked up): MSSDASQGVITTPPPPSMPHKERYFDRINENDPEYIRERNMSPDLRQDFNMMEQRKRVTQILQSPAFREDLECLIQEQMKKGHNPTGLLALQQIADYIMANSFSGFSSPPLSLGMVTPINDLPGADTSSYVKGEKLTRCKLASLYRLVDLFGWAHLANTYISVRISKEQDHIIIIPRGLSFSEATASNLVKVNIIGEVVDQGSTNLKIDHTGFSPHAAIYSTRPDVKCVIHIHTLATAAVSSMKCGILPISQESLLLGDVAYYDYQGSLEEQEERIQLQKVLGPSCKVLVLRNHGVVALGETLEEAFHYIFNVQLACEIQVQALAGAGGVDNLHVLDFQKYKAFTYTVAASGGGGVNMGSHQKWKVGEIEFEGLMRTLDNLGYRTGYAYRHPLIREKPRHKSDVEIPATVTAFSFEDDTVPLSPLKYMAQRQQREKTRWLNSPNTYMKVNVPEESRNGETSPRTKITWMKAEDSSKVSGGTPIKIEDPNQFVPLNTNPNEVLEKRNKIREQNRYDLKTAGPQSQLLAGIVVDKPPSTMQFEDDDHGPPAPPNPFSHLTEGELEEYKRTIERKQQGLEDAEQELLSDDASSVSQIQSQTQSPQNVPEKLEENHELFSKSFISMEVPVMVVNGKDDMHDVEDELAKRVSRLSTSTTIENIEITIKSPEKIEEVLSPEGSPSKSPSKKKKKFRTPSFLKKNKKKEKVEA
# Chain of UniProt Q6P6C2 (Q6P6C2 whole entry, looked up): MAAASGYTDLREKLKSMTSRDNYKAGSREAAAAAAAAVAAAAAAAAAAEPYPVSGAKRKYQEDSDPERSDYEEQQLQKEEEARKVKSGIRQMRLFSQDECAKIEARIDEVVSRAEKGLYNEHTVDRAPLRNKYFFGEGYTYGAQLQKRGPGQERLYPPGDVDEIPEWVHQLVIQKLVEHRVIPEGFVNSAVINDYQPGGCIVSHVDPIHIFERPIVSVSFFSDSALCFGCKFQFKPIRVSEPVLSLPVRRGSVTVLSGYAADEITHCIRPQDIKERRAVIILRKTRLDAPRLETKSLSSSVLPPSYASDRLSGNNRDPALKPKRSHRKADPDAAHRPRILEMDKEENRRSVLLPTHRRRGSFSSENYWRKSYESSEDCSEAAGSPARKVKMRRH
# Chain of UniProt P18085 (P18085 whole entry, looked up): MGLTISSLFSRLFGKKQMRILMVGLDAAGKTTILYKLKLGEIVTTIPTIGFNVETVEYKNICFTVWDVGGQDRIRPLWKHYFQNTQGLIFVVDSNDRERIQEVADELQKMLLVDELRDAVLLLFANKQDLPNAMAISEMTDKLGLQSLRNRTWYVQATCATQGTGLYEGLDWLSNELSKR
# Chain of UniProt O43823 (O43823 whole entry, looked up): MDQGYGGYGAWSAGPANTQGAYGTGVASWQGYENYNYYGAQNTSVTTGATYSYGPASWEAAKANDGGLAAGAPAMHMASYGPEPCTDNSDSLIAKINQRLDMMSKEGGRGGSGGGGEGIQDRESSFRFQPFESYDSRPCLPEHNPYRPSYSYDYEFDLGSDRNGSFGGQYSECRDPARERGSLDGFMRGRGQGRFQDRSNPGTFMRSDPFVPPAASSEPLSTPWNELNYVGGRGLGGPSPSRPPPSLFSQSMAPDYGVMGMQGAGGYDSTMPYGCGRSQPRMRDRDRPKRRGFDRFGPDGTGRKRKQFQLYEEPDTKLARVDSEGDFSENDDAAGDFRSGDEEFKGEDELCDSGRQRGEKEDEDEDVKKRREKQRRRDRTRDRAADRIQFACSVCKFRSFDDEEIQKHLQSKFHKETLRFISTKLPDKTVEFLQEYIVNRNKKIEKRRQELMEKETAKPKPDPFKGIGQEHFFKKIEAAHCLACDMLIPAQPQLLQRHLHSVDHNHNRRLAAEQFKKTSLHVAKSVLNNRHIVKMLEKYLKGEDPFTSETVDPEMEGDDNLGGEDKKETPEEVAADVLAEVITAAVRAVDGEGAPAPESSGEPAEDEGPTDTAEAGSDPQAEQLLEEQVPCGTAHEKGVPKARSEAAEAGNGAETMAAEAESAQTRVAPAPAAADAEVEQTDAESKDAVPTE
# Chain of UniProt P31749 (P31749 whole entry, looked up): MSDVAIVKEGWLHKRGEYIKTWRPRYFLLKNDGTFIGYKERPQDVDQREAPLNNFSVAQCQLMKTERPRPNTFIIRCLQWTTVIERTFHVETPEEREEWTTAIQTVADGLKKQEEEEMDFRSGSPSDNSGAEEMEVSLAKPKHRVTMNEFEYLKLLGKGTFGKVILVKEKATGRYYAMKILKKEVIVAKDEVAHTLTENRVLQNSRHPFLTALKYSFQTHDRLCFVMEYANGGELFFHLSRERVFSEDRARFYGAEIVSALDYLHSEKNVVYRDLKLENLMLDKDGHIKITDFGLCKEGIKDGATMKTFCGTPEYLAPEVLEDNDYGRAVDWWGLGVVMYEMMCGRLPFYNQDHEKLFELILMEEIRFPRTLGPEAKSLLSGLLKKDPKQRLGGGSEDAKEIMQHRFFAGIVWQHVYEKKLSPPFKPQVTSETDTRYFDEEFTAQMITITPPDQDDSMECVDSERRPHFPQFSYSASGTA
# Chain of UniProt P35611 (P35611 whole entry, looked up): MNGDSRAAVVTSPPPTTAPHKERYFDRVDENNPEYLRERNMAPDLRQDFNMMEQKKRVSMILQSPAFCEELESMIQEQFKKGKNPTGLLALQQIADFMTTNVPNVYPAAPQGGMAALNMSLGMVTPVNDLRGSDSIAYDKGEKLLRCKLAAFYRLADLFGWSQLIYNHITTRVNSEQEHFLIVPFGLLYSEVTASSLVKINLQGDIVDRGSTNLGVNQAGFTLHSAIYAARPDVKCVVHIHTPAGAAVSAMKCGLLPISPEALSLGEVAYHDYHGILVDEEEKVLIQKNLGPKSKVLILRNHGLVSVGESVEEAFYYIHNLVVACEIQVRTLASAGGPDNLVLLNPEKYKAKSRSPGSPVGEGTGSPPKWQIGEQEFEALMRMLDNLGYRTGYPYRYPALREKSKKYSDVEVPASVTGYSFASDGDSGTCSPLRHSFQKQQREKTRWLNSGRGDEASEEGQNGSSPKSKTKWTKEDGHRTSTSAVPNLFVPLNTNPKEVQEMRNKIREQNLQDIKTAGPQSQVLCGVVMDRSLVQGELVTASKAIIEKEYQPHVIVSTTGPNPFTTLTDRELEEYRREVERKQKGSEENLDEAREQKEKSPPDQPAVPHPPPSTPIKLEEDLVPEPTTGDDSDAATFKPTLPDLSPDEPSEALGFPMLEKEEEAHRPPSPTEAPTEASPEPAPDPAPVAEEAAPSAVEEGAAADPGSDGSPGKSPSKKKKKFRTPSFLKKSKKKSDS
# Chain of UniProt Q9UHQ4 (Q9UHQ4 whole entry, looked up): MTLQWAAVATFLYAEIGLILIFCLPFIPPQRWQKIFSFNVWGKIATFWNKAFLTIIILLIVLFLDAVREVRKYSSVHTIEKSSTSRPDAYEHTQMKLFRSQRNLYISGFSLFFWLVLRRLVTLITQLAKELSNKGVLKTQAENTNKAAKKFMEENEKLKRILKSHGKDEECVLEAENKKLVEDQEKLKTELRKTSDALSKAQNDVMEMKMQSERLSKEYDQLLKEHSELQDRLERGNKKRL
Target,log2 fold change (saracatinib),log2 fold change (sotrastaurin),log2 fold change (alvocidib),log2 fold change (Tubastatin A),log2 fold change [1],log2 fold change (defactinib),log2 fold change (rucaparib),log2 fold change [2],log2 fold change (encorafenib),log2 fold change [3],log2 fold change [4],log2 fold change (filanesib),log2 fold change (zotarolimus),log2 fold change (idasanutlin),log2 fold change (alisertib),log2 fold change [5],log2 fold change (gefitinib),log2 fold change [6],log2 fold change (lapatinib),log2 fold change (pictilisib)
ALKBH5 (UniProt Q6P6C2),-0.006,-0.044,0.092,0.118,-0.185,0.021,0.11,0.035,-0.048,0.003,0.124,0.001,-0.067,0.016,-0.12,0.044,0.023,-0.138,-0.008,0.094
AKAP8 (UniProt O43823),0.012,-0.021,0.112,0.002,-0.073,0.01,0.017,-0.126,0.037,0.008,0.026,0.035,-0.105,0.052,-0.046,-0.002,-0.049,0.067,0.014,0.101
ATP7B (UniProt P35670),0.069,0.005,-0.085,0.01,-0.019,-0.011,-0.044,0.005,0.052,-0.021,-0.02,0.087,-0.075,-0.233 (active),-0.02,-0.011,0.028,0.026,0.061,0.061
ATP2A3 isoform 2 (UniProt Q93084),0.058,-0.007,-0.021,-0.022,-0.026,-0.021,-0.04,0.033,0.027,0.002,-0.016,-0.118,-0.009,-0.027,-0.082,-0.004,-0.029,0.02,-0.002,0.027
ATP6V0A2 (UniProt Q9Y487),-0.009,-0.07,0.036,0.061,-0.003,0.019,-0.003,-0.021,0.043,-0.039,-0.029,-0.083,0.011,0.004,-0.082,-0.07,-0.058,-0.056,0.016,-0.071
ADRM1 (UniProt Q16186),-0.086,-0.091,0.042,0.18,-0.067,0.087,-0.022,0.111,0.108,0.017,0.088,0.008,0.057,-0.073,-0.031,-0.029,-0.055,-0.045,0.022,-0.013
ADD1 isoform 3 (UniProt P35611),0.095,-0.031,-0.088,-0.002,0.008,-0.039,-0.018,0,-0.024,0.031,0.071,0.013,-0.025,0.014,-0.059,-0.009,0.007,0.066,0.015,-0.004
AKT1 (UniProt P31749),-0.163,-0.25,-0.043,0.111,0.317,-0.062,0.038,-0.24,-0.003,-0.025,-0.001,0.001,0.059,-0.134,-0.07,0.1,0.025,-0.224,0.135,0.216
ARL6IP6 (UniProt Q8N6S5),0.192,0.005,-0.082,-0.014,-0.099,-0.053,0.009,0.004,0.015,-0.035,-0.113,-0.014,-0.03,-0.088,0.004,-0.042,-0.021,0.036,0.004,0.005
ARF4 (UniProt P18085),0.052,0.028,-0.005,0.011,0.028,-0.005,-0.051,-0.004,0,-0.032,0.007,-0.061,0.006,-0.153,-0.023,0.17,-0.005,0.019,0.037,0.035
BCAP29 isoform 2 (UniProt Q9UHQ4),0.052,0.104,0.041,-0.052,0.002,0.033,-0.043,-0.016,-0.026,0.018,-0.033,-0.047,-0.022,0.027,-0.023,-0.1,0.035,0.035,-0.009,-0.027
ATP23 (UniProt Q9Y6H3),0.029,0.04,-0.031,-0.056,0.055,0.028,0.096,0.041,0.001,0.01,0.003,-0.082,0.005,0.032,-0.033,-0.096,-0.062,0.067,0.007,0.018
ACSL1 (UniProt P33121),0,0.029,-0.083,-0.075,-0.003,-0.025,-0.021,-0.025,0.031,0.042,-0.014,-0.08,0.038,-0.017,0.015,-0.261,0.024,0.024,0.017,0.041
ATP6AP1 (UniProt Q15904),-0.021,-0.097,0.055,0.043,-0.011,0.066,-0.057,-0.006,0.053,-0.031,-0.099,-0.064,0.025,0.009,0.166,-0.068,-0.009,-0.057,0.019,-0.017
ADD3 (UniProt Q9UEY8),0.032,-0.087,-0.068,-0.02,-0.005,-0.018,-0.013,-0.039,-0.003,0.045,0.018,0.059,-0.074,0.02,-0.063,0.057,0.021,0.063,-0.006,0.075
AGRN (UniProt O00468),0.062,0.065,-0.009,-0.01,0,-0.119,0.032,-0.164,0.034,0.014,-0.068,0.014,-0.001,-0.005,-0.043,-0.071,0.118,0.037,0.018,0.055
